Laboratory results: PubChem BioAssay AID709 (SRMLSC, 2007)
The whole screen tested about 65,000 compounds, of which about 3,600 (5.5%) were called active.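 Rule for the calls: active = at 10 µM, mean starting fluorescence two-fold or more over control wells; inactive = the rest.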 What follows is part of a selection rich in actives, with near analogues and random picks from the rest.

Assay: intrinsic fluorescence of library compounds, ex339/em460 – biochemical, MLSMR library, data from DPM-DC assay, artefact control, profiling panel (AID 709);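 note: signal is the first read of a kinetic run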
Conditions: compound autofluorescence, ex339/em460 nm, NADH buffer; at 10 µM; active compounds read high; 1 = no-compound wells, NADH background

Fluorescence fold increase, active:
CCOC(=O)c1cc(-c2ccc(Cl)s2)nc2c1c(C)nn2C 3.19
COc1ccc2[nH]c(=O)c(CN(Cc3nnnn3CCc3ccccc3)CC3CCCO3)cc2c1 (centres undefined) 2.03
N#Cc1c(N)n(CCOC(=O)c2ccc(Cl)cc2)c2nc3ccccc3nc12 2.28
COCCCNC(=O)CSc1nc2ccc(N3CCOCC3)cc2c(=O)n1CCc1ccccc1 2.61
CCCn1c(=NC(C)=O)c(C(=O)OCC)cc2c(=O)n3ccccc3nc21 3.86

Fluorescence fold increase, inactive:
CCOC(=O)c1cc2cc(-c3c(C(=O)OCC)oc4cc(O)cc(O)c4c3=O)ccc2o1 1.11
O=C(CS(=O)(=O)Cc1ccccc1)NCC1CCCO1 (centres undefined) 1.1
COc1ccc(CCNS(=O)(=O)c2ccc(F)cc2)cc1OC 1.09
O=C(Cn1nnc(-c2ccc3c(c2)OCO3)n1)NCc1ccco1 1.15
COCc1nnc(NC(=O)CS(=O)(=O)Cc2ccccc2)s1 1.1
CC(=O)c1cc(-c2ccccc2)[nH]c1N1CCCC1 1.05
CCN(CC(=O)NCc1cccs1)c1nnnn1-c1ccccc1 1.04
CCOC(=O)C1=C(C)N=c2s/c(=C\C(=O)OC)c(=O)n2C1c1ccc(OC)cc1 (centres undefined) 1.08
CCOC(=O)c1nc(N)sc1C(=O)OCC 1.12
CCCCC(=O)Nc1ccc(C(=O)NCCCn2ccnc2)cc1 1.13
Cn1c(CCN2CCCCCC2)nc2cc(NC(=O)Nc3ccccc3)ccc21 1.24
CCn1c(COc2ccccc2)nnc1SCC(=O)Nc1ccc2c(c1)OCCO2 1.12
CC(C)(C)c1nc(NCC2CCCO2)c2nnn(Cc3ccccc3)c2n1 (centres undefined) 1.16
CCOC(=O)C1CCN(C(=O)CSc2cc(=O)n(C)c3ccccc23)CC1 1.32
Cc1ccnc(N2CCN(C(=O)CSc3nc4ccccc4nc3N3CCCCC3)CC2)c1 1.18
O=C(c1cc(-c2cccs2)on1)N1CCCCC1 1.16
CC(=O)c1cc2c(cc1N)OCO2 1.13
CSc1nnc(CNC(=O)c2ccccc2)n1-c1ccc(F)cc1 1.11
COc1cccc(NC(=O)C(C)Oc2ccccc2)c1 (centres undefined) 1.11
O=C(O)c1ccc(NC(=O)C2CCCCC2)cc1 1.11
Cn1c(=O)oc2cc(S(=O)(=O)N3CCC(C(=O)Nc4ccc(OC(F)(F)F)cc4)CC3)ccc21 0.99
CCOc1cccc(NC(=O)C2CCCN(S(=O)(=O)c3ccc(OC)cc3)C2)c1 (centres undefined) 1.02
Clc1ccc(Cc2nn3c(-c4ccncc4)nnc3s2)cc1 1
Cc1cc(O)ccc1-c1cnc2ccccc2n1 1.05
